For 13 molecules, Potency and outcome results are on record in PubChem BioAssay (Tox21).

Experiment [1] in a line: qHTS assay for small molecules that induce genotoxicity in human embryonic kidney cells expressing luciferase-tagged ATAD5 (AID 651632). Note: nearly all actives have a fitted effect of over 15% in size. A digest of the protocol:
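Test compounds were delivered by pin tool onto HEK293T reporter cells (2,000/well) expressing ATAD5 fused to luciferase. After 16 hr at 37C, 5% CO2, Amplite was added for 30 min at room temperature and luminescence was measured.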
On the technique in general: Quantitative high-throughput screening tests each substance at several concentrations.

Experiment [2] in a line: qHTS assay for small molecule agonists of the p53 signaling pathway - cell viability (AID 651633; calls by dose curve; note: nearly all actives have a fitted effect of over 30% in size; note: potency is the fitted concentration of half-maximal effect). In short, it runs like this:
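p53RE-bla cells, seeded at 4,000 per well and rested 5 h at 37 C/5% CO2, received compounds in DMSO for 16 h at 37 C. CellTiter-Glo was then added, and luminescence was read after 30 min at room temperature to gauge cytotoxicity.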

The nature of experiment [3]: qHTS assay to test for compound auto fluorescence at 590 nm (red) in HepG2 cells (AID 720674). A digest of the protocol:
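Rose Bengal sodium served as the red fluorophore standard. HepG2 monolayers (overnight attachment, MEM with 10% FBS) were exposed to test compounds for 1 hr at 37 C and read at Ex 540/Em 590 nm.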

Experiment [4] can be described thus: qHTS assay to test for compound auto fluorescence at 460 nm (blue) in HEK293 cells (AID 720678). A digest of the protocol:
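Blue read-out at excitation 405 nm and emission 460 nm follows overnight compound exposure of HEK293 cells at 37C in 5% CO2. Activity is given as auto fluorescence equivalency to triamterene.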

Experiment [5] can be described thus: qHTS assay to test for compound auto fluorescence at 590 nm (red) in HEK293 cells (AID 720679). A digest of the protocol: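 Red channel, Ex/Em 540/590nm; signal expressed as equivalency to Rose Bengal sodium. HEK293, 2,000 cells/well, 10% dialyzed FBS; 23 nL compound pinned after 4-5 hr attachment; overnight 37C/5% CO2 before reading.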
Experiment [6] is described as follows: qHTS assay to test for compound auto fluorescence at 460 nm (blue) in HepG2 cells (AID 720687). A digest of the protocol: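 Cells (2,000/well in MEM with 10% FBS) attached overnight at 37 C, then were exposed to compound or DMSO for 1 hr at 37 C, 5% CO2. Fluorescence read at Ex/Em 405/460 nm, expressed as triamterene-equivalent signal.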
The target of experiment [7] is Glucocorticoid receptor (Homo sapiens) (UniProt P04150). The experiment is described as follows: qHTS assay to identify small molecule agonists of the glucocorticoid receptor (GR) signaling pathway (AID 720691; active = well fitted activation curve with a large enough effect in the signal ratio in the repeat runs, not every such curve was filed as active; the % refers to the signal ratio). In short, it runs like this:
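A HeLa cervical cancer line expressing GR and a glucocorticoid response element-driven beta-lactamase gene is treated with compounds for 18 h; LiveBLAzer B/G FRET substrate is then applied and fluorescence read.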

A short description of experiment [8]: qHTS assay to identify small molecule antagonists of the glucocorticoid receptor (GR) signaling pathway - cell viability counter screen (AID 720693). Note: nearly all actives have a fitted effect of over 55% in size. Note: potency is the fitted concentration of half-maximal effect.
Experiment [9] is described as follows: qHTS assay for identifying genotoxic compounds that show differential cytotoxicity against isogenic chicken DT40 cell lines with known DNA damage response pathways - Rev3 mutant cell line (AID 743014). Note: nearly all actives have a fitted effect of over 55% in size.
Experiment [10] can be described thus: qHTS assay for identifying genotoxic compounds that show differential cytotoxicity against isogenic chicken DT40 cell lines with known DNA damage response pathways - Rad54/Ku70 mutant cell line (AID 743015). Note: nearly all actives have a fitted effect of over 60% in size. Note: potency is the fitted concentration of half-maximal effect.
Experiment [11] can be described thus: qHTS assay to identify small molecule antagonists of the androgen receptor (AR) signaling pathway - cell viability counter screen (AID 743033; note: nearly all actives have a fitted effect of over 45% in size).
A short description of experiment [12]: qHTS assay to identify small molecule antagonists of the thyroid receptor (TR) signaling pathway - cell viability counter screen (AID 743064). Note: nearly all actives have a fitted effect of over 50% in size. Note: potency is the fitted concentration of half-maximal effect. A digest of the protocol:
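Rat GH3 pituitary tumor cells stably expressing two TR response elements driving luciferase were plated, rested 4 h, then dosed with library compounds and T3 (1 nM final). After 23.5 h at 37 °C, CellTiter-Fluor was added for 30 min and fluorescence recorded.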

Experiment [13] addresses Estrogen receptor (Homo sapiens) (UniProt P03372). The experiment is described as follows: qHTS assay to identify small molecule agonists of the estrogen receptor alpha (ER-alpha) signaling pathway (AID 743075; calls by dose curve;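 note: HEK293 GripTite cells with ER-alpha and UAS-driven beta-lactamase reporter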).
For experiment [14] the target is unchanged. Description: qHTS assay to identify small molecule agonists of the estrogen receptor alpha (ER-alpha) signaling pathway using the BG1 cell line (AID 743079). Note: nearly all actives have a fitted effect of over 20% in size. Note: potency is the fitted concentration of half-maximal effect.
Experiment [15] concerns the target Peroxisome proliferator-activated receptor gamma (Homo sapiens) (UniProt P37231). Description: qHTS assay to identify small molecule agonists of the peroxisome proliferator-activated receptor gamma (PPARg) signaling pathway (AID 743094; active = well fitted activation curve with a large enough effect in the signal ratio in the repeat runs, not every such curve was filed as active; the % refers to the signal ratio). A digest of the protocol: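 Cell-based bla reporter, HEK293H background, PPARg-driven UAS. Pre-incubation 5 h, 37C, 5% CO2. Compound 17 h, 37C. Substrate 1 h RT; fluorescence.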

Experiment [16] has as its target Nuclear receptor subfamily 1 group I member 2 (Homo sapiens) (UniProt O75469). Description: CYP3A4 induction through human pregnane X receptor (PXR) by small molecules, qHTS assay (AID 1346984). Note: nearly all actives have a fitted effect of over 40% in size. Note: potency is the fitted concentration of half-maximal effect. In short, it runs like this: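 Human PXR activation is tracked via CYP3A4 promoter-luciferase in DPX-2 (HepG2) cells. Compounds treat cells for 24hr at 37C, and luminescence is read after One-Glo.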

Experiment [17] has the same target. The experiment is described as follows: Human pregnane X receptor (PXR) activation by small molecules, qHTS assay (AID 1346985). Note: nearly all actives have a fitted effect of over 40% in size. A digest of the protocol:
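DPX-2 cells (HepG2 co-transfected with a PXR response element and a CYP3A4-promoter luciferase construct) were seeded at 2,000 per well, rested 5 hr at 37C, then exposed to DMSO-dissolved compounds for 24 hr. Activation was read as luciferase luminescence.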

Experiment [18] can be described thus: qHTS assay to identify small molecule antagonists of the thyroid receptor (TR) signaling pathway (AID 743065). Note: nearly all actives have a fitted effect of over 55% in size. Note: potency is the fitted concentration of half-maximal effect. A digest of the protocol: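 GH3.TRE-Luc rat pituitary cells carrying two TR response elements driving luciferase were plated for 4 h, given compound plus 1 nM T3 (final), and incubated 23.5 h at 37 C. ONE-Glo luminescence measured reporter inhibition; CellTiter-Fluor fluorescence tracked cytotoxicity.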

Experiment [19] in a line: qHTS assay for identifying genotoxic compounds that show differential cytotoxicity against isogenic chicken DT40 cell lines with known DNA damage response pathways - wild type cell line (AID 743012). Note: nearly all actives have a fitted effect of over 60% in size. Note: potency is the fitted concentration of half-maximal effect. In short, it runs like this:
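300 wt DT40 cells/well; cpd (DMSO) pintool-transferred after ~0.5 h at 37 C/5% CO2; 40 h incubation; CellTiter-Glo added, 30 min RT; luminescence read.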

Experiment [20] addresses Glucocorticoid receptor (Homo sapiens) (UniProt P04150). Description: qHTS assay to identify small molecule antagonists of the glucocorticoid receptor (GR) signaling pathway (AID 720692; active = well fitted inhibition curve with a large enough effect in the signal ratio in the repeat runs, not every such curve was filed as active; the % refers to the signal ratio). A digest of the protocol:
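GRE-bla HeLa line, dex-stimulated (5 nM final). Compound exposure 18 h, 37 C. Beta-lactamase FRET read after 2 h RT substrate.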

Several values for one entry are separate records, joined by “and”; a condition that tells them apart may be missing. Equal values may be shown once. Records with an inconclusive call do not appear. Some structures have more than one record in an assay (separate samples or runs), and their calls can disagree. Activity calls are given as the source filed them. Unless noted, calls come from the whole dose curve; as a rule, active = well fitted curve in the direction sought with a large enough effect in the repeat runs; inconclusive = weak or mixed curves; inactive = no such curve, though single readings can be large; an effect the other way counts as inactive or inconclusive.

Sequence of Peroxisome proliferator-activated receptor gamma (Homo sapiens) (P37231 whole entry, looked up): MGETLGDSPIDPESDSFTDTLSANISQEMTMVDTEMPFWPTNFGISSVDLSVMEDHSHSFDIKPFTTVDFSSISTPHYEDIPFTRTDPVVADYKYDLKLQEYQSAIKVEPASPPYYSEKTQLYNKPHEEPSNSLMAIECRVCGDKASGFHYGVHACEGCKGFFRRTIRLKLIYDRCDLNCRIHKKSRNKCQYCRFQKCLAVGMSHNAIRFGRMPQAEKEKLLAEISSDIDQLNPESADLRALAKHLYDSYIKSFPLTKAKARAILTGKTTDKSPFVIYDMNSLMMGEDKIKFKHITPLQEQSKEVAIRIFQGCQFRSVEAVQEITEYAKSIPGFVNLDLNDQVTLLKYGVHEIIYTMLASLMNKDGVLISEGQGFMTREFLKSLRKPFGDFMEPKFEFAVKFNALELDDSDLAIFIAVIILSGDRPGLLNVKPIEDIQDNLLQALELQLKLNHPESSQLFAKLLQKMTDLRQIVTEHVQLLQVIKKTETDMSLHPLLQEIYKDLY
Sequence of Estrogen receptor (Homo sapiens) (P03372 whole entry, looked up): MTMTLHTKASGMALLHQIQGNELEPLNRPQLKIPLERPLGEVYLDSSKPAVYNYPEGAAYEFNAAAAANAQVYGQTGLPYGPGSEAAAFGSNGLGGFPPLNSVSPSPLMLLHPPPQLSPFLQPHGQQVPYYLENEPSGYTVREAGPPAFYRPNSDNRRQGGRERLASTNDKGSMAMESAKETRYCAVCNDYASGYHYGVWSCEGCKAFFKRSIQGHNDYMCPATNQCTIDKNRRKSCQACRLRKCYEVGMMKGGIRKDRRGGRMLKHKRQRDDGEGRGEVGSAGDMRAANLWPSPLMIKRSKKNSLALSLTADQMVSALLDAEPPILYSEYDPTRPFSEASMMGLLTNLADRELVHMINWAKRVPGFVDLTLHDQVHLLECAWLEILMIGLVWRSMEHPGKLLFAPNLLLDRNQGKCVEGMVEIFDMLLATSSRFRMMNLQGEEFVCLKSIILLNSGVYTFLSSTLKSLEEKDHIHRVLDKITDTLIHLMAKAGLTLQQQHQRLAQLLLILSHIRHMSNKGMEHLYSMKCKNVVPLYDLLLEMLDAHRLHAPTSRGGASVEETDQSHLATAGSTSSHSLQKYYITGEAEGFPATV
Sequence of Glucocorticoid receptor (Homo sapiens) (P04150 whole entry, looked up): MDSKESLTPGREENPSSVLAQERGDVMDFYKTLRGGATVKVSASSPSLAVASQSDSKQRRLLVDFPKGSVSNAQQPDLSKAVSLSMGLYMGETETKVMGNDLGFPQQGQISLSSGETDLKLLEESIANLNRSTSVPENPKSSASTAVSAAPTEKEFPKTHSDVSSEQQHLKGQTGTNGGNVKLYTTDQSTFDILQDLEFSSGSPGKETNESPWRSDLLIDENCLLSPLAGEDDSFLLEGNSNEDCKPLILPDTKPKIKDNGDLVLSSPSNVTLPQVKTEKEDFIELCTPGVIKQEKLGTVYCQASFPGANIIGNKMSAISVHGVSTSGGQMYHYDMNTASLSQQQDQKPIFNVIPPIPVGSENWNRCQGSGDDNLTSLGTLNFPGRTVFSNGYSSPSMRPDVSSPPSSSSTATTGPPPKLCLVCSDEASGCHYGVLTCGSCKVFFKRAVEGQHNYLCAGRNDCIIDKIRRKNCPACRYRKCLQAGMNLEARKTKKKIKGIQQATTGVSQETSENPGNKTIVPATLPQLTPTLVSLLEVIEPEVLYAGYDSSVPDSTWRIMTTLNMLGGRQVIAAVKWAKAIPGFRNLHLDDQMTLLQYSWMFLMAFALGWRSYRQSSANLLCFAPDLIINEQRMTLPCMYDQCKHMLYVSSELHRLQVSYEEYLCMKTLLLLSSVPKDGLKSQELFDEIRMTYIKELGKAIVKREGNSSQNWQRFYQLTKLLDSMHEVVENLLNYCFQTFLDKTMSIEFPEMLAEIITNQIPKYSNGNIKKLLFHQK

`C[C@]12CC[C@H](OS(=O)(=O)O)CC1=CC[C@@H]1[C@@H]2CC[C@]2(C)C(=O)CC[C@@H]12`: the Potency result in experiment [1], in experiment [2], in experiment [4], in experiment [6], in [7] and in [8] was “inactive” in each case. The Potency entry in experiment [9], in [10], in experiment [11], in experiment [12], in [13] and in [15] was “inactive” in each case. Also, the Potency result in [16] and in experiment [17] was “inactive” throughout. For the same molecule, the call in experiment [3] and in experiment [5] was inactive. In addition, the Potency in experiment [14] was 13.3 µM (active).

In the case of `Oc1c(Cl)cc(Cl)cc1Cl`, the call in experiment [3] and in [5] was inactive. Moreover, the Potency result in [4], in experiment [6] and in experiment [18] was “inactive” in each case.

In the case of `COC(COC(N)=O)C1=C(N2CC2)C(=O)C(C)=C(N2CC2)C1=O` (stereo not given), the Potency entry in experiment [1], in experiment [4], in experiment [6], in experiment [7], in experiment [11] and in experiment [13] was “inactive” throughout. In addition, the Potency entry in [16] and in experiment [17] was “inactive” throughout. Moreover, the Potency was 7.5 µM (active) in [2]; 1.9 µM (active) in [8]; 0.0042 µM (active) in [19]; 0.0047 µM (active) in experiment [10]; 0.841 µM (active) in [12]; 0.168 µM (active) in experiment [18]. Further, the result in experiment [5] was inactive.

On to `Cc1ccccc1-n1c(CF)nc2ccc(N)cc2c1=O`, for which the Potency entry in [1], in experiment [2], in experiment [4], in experiment [6], in experiment [9] and in experiment [11] was “inactive” in each case. The Potency entry in experiment [12], in [18], in [15] and in experiment [17] was “inactive” each time. Also, the molecule was called inactive in experiment [3] and in experiment [5]. Also, in experiment [16], the Potency was 7.08 µM (active).

Take `C=CCN(C1=NCCN1)c1c(Cl)cccc1Cl`: the Potency entry in [1], in experiment [2], in experiment [4], in experiment [6], in experiment [7] and in [20] was “inactive” in each case. The Potency result in [8], in experiment [19], in experiment [9], in experiment [10], in experiment [12] and in experiment [18] was “inactive” throughout. Also, the Potency entry in experiment [13], in experiment [15], in experiment [16] and in [17] was “inactive” throughout. The call in experiment [5] was inactive. In addition, in experiment [14], the Potency was 11.9 µM (active).

In the case of `O=[N+]([O-])c1cc(I)c(O)c(I)c1`, the Potency entry in experiment [1], in experiment [4], in experiment [6], in experiment [7], in [11] and in [16] was “inactive” in each case. Further, in [17], the Potency entry was “inactive”. Also, the Potency was 3.76 µM (active) in experiment [2], 26.6 µM (active) in [12] and 21.1 µM (active) in [18]. In addition, the outcome in experiment [3] and in experiment [5] was inactive.

Consider `CC(=O)OC1CN2CCC1CC2` (stereo not given), for which the Potency entry in experiment [1], in experiment [2], in experiment [4], in experiment [6], in experiment [7] and in [20] was “inactive” in each case. In addition, the Potency entry in experiment [8], in experiment [19], in [9], in experiment [10], in experiment [11] and in [12] was “inactive” in each case. For the same molecule, the Potency entry in experiment [18], in experiment [13], in experiment [14], in [15], in [16] and in experiment [17] was “inactive” in each case. Besides, the outcome in experiment [3] was inactive.

`CN(C)CCCCCCN(C)C`: the Potency result in [2], in [4], in [6], in [7], in [20] and in [8] was “inactive” in each case. The Potency entry in [19], in experiment [9], in [10], in [11], in experiment [12] and in [18] was “inactive” in each case. Moreover, in experiment [3], the outcome was inactive.

As for `CCON=O`, the Potency entry in [1], in experiment [2], in experiment [4], in [6], in [7] and in experiment [20] was “inactive” each time. Moreover, the Potency entry in [19], in experiment [9], in experiment [10], in experiment [11], in experiment [12] and in [18] was “inactive” throughout. Moreover, the Potency entry in experiment [13], in [15], in [16] and in experiment [17] was “inactive” throughout. Also, the call in experiment [3] and in [5] was inactive.

For `C#CC(C)(O)CC` (stereo not given), the Potency result in experiment [2], in experiment [4], in experiment [6], in experiment [7], in experiment [20] and in experiment [8] was “inactive” throughout. Moreover, the Potency result in experiment [19], in [9], in experiment [10], in [18], in [13] and in experiment [14] was “inactive” in each case. For the same molecule, the Potency entry in experiment [15], in experiment [16] and in experiment [17] was “inactive” throughout. For the same molecule, in experiment [5], the molecule was classed as inactive.

On to `CC(=O)OO`, for which the Potency entry in [1], in experiment [2], in experiment [6], in experiment [8], in [19] and in [9] was “inactive” each time. The Potency result in experiment [10], in experiment [11], in experiment [12], in [18], in experiment [13] and in experiment [14] was “inactive” each time. The Potency entry in experiment [15], in experiment [16] and in experiment [17] was “inactive” each time. Moreover, the outcome in experiment [3] and in experiment [5] was inactive.

On to `CCC(N)Cc1c[nH]c2ccccc12` (stereo not given), for which the Potency entry in experiment [1], in experiment [4], in [6], in [8], in experiment [9] and in [11] was “inactive” throughout. The Potency entry in experiment [12], in [18], in [15], in experiment [16] and in experiment [17] was “inactive” in each case. Moreover, the molecule was classed as inactive in [3]. The Potency entry in experiment [19] was “inactive and 68.8 µM (active)”.

`c1csc(C2(N3CCCCC3)CCCCC2)c1`: the call in experiment [3] and in experiment [5] was inactive. Moreover, the Potency result in experiment [4], in [6], in experiment [8], in [19], in experiment [9] and in experiment [10] was “inactive” in each case. For the same molecule, the Potency entry in experiment [12], in experiment [18], in [13], in experiment [14], in experiment [15] and in experiment [16] was “inactive” each time.
